In the supplement of paper PMC10849652:
The full data set covers some 7,900 targets. This sample favours those with a hit. About 0.6% of all pairs of compound and target were hits.

Compound: C1=CC2=C(C=CC(=C2)/C=C\3/C(=O)NC(=NCC4=CC=CS4)S3)N=C1
Experiment: log2 fold change, soluble protein after heating vs DMSO (PISA); higher = thermal stabilisation; K562 cells, 10 uM, 30 min; active = over 0.2 and 3.5 SD of the protein, either way, in both replicates (recomputed)
In short: (§1)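 K562 cells at 2×10^6 cells/mL were exposed to 10 μM compound for 30 min, then aliquots were heated for 3 min across 48°C-58°C, pooled, and extracted in PBS containing 0.5% NP-40 at 4°C. The supernatant after 21,000xg for 90 min was taken as soluble protein and measured by TMTpro 16plex LC-MS/MS with channel sums equalised. Thermal stability is reported relative to control samples, with values from duplicates. Fold changes are given on a log2 scale.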

UniProt Q9Y2I1, sequence (Q9Y2I1 whole entry, looked up): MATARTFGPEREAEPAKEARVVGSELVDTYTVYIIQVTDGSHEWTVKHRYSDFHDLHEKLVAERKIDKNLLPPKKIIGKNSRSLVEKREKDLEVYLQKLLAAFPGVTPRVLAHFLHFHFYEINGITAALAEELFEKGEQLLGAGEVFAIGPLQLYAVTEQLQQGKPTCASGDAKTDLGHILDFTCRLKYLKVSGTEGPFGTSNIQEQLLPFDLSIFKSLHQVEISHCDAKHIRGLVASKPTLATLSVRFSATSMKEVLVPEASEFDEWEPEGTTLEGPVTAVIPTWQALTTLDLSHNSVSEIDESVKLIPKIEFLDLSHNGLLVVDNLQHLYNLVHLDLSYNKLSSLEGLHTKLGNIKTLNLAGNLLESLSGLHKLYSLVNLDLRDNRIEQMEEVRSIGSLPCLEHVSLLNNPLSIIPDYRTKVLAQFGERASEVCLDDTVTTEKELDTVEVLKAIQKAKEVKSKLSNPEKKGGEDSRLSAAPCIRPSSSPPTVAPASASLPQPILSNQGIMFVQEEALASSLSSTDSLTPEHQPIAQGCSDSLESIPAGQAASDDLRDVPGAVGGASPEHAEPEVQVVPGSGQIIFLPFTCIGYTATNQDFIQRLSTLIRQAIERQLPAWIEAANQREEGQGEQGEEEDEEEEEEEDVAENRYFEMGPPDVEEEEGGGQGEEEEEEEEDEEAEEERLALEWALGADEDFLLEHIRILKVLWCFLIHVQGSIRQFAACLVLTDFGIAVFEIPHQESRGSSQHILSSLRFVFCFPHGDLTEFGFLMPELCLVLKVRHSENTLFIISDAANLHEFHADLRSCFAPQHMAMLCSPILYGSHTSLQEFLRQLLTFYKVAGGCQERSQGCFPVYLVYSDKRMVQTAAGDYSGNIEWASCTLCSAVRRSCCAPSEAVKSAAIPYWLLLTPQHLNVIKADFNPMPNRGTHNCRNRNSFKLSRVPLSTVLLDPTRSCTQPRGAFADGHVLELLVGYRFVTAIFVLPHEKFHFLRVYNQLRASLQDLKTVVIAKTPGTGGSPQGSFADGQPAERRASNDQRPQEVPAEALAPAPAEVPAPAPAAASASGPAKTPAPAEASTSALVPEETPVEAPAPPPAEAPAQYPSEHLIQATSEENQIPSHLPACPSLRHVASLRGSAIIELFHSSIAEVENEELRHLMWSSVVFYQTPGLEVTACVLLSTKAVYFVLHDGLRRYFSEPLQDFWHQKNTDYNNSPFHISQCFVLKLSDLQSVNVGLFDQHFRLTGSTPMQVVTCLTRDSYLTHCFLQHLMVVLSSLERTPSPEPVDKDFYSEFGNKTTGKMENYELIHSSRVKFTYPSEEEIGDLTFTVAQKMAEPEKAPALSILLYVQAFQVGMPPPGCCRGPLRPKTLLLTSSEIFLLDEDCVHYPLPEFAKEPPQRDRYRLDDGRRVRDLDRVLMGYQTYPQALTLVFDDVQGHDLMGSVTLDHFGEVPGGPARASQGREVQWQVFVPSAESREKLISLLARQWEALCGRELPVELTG
UniProt Q96MF7, sequence (Q96MF7 whole entry, looked up): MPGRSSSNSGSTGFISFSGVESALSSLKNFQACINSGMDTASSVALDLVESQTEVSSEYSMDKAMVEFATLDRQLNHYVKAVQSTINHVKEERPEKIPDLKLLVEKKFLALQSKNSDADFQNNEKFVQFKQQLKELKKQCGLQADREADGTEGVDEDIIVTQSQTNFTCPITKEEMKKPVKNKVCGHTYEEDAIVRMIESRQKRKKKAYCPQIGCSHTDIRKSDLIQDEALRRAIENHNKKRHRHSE
UniProt Q12986, sequence (Q12986 whole entry, looked up): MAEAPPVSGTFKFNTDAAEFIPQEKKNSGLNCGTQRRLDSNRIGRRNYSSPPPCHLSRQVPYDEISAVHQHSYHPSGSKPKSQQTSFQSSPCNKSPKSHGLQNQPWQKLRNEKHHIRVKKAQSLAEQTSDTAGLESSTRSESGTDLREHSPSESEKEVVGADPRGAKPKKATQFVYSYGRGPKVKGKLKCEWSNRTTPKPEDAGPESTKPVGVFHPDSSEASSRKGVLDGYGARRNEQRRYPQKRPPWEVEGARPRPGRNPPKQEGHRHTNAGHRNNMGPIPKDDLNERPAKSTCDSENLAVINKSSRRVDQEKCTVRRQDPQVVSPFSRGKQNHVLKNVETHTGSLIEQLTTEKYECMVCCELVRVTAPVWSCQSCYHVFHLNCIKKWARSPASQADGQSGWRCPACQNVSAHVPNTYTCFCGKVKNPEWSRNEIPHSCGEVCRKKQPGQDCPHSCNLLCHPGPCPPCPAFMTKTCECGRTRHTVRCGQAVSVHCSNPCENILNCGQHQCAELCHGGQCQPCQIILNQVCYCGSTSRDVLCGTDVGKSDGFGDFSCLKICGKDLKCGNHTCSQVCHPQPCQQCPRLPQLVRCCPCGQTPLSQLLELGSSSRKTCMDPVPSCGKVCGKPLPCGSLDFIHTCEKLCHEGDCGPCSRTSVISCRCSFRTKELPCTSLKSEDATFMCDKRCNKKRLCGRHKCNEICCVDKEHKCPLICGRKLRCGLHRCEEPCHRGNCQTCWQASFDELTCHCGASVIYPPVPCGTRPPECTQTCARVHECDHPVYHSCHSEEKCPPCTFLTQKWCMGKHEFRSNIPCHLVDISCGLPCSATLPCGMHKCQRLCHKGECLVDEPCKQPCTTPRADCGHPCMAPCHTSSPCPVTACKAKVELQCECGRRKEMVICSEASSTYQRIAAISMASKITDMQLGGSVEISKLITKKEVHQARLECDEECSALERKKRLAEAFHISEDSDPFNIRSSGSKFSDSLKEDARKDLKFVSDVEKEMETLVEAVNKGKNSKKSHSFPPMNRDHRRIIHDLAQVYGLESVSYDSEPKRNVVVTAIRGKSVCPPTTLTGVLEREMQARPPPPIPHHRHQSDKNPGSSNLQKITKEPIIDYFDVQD
UniProt Q8IXH7, sequence (Q8IXH7 whole entry, looked up): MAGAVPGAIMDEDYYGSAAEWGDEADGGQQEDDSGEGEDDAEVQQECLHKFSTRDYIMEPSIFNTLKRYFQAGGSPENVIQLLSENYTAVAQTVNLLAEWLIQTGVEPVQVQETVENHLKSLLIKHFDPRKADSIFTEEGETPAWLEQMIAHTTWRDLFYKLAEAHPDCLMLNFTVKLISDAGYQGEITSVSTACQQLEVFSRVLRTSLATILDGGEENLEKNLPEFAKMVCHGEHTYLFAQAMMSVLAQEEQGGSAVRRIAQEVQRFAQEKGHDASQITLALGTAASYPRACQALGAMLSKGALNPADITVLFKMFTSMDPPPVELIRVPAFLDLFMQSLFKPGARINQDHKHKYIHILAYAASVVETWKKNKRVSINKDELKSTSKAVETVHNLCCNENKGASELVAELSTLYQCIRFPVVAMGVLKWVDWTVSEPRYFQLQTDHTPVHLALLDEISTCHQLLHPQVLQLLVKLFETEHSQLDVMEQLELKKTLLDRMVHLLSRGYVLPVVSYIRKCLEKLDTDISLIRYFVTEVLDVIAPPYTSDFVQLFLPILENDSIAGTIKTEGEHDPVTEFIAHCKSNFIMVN
UniProt P04181, sequence (P04181 whole entry, looked up): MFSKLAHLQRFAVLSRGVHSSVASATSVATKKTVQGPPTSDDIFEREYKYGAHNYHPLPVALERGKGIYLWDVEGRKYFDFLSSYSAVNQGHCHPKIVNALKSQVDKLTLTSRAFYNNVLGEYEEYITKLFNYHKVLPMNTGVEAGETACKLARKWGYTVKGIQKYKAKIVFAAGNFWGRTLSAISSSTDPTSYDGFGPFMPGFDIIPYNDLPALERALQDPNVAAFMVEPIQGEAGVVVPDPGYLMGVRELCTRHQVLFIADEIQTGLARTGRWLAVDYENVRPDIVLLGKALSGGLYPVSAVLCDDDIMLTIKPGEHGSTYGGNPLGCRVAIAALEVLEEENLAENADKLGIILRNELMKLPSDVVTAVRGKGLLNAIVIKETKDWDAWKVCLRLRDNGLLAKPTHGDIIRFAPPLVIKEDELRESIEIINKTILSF
UniProt O43913, sequence (O43913 whole entry, looked up): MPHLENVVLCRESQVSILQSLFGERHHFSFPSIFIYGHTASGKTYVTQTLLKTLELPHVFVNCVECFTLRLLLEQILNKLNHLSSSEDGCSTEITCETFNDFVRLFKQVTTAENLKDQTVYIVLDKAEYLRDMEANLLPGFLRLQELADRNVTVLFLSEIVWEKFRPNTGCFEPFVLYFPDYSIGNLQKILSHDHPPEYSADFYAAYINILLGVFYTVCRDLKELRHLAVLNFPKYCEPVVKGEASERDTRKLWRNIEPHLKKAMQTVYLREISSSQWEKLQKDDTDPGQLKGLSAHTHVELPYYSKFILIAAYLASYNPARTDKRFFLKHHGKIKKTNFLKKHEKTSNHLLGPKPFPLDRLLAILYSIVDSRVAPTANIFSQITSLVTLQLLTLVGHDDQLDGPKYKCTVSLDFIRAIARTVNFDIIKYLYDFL
UniProt Q9BVC4, sequence (Q9BVC4 whole entry, looked up): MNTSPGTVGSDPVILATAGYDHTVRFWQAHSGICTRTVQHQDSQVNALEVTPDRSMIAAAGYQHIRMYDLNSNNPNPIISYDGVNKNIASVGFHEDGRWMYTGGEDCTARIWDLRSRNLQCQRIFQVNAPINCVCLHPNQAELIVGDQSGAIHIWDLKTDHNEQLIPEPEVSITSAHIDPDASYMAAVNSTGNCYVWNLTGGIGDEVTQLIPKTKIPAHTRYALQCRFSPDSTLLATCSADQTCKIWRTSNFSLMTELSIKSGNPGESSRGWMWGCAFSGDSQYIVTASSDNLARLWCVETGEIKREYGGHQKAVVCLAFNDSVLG
UniProt Q9HBL8, sequence (Q9HBL8 whole entry, looked up): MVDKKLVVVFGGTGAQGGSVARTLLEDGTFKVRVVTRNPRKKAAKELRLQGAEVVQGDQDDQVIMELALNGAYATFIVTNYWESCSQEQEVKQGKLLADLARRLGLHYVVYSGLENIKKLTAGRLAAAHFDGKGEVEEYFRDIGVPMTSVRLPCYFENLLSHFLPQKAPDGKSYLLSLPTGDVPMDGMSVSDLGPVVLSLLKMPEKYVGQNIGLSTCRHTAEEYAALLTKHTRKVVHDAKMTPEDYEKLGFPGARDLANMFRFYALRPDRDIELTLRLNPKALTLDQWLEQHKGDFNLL
UniProt O75438, sequence (O75438 whole entry, looked up): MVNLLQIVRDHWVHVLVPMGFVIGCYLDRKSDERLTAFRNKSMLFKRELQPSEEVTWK

log2 fold change, inactive:
NPC1 (UniProt O15118) -0.01
NFX1 (UniProt Q12986) 0.042
NME7 (UniProt Q9Y5B8) 0.127
NOP53 (UniProt Q9NZM5) -0.298
OAT (UniProt P04181) 0.042
NDUFS4 (UniProt O43181) -0.093
OTUD6B (UniProt Q8N6M0) 0.142
NDUFB8 (UniProt O95169) 0.033
NISCH (UniProt Q9Y2I1) 0.089
OSBPL3 (UniProt Q9H4L5) 0.094
NFYB (UniProt P25208) -0.047
NA isoform 3 (UniProt Q4G0T1) 0.11
NUMB (UniProt P49757) -0.001
NFATC3 (UniProt Q12968) 0.039
NAGPA (UniProt Q9UK23) 0.033
OXSR1 (UniProt O95747) 0.106
MTHFD1 (UniProt P11586) 0.019
OTULIN (UniProt Q96BN8) 0.066
NEK3 (UniProt P51956) -0.063
MRPS15 (UniProt P82914) 0.069
NMRAL1 (UniProt Q9HBL8) 0.098
MON2 isoform 5 (UniProt Q7Z3U7) 0.016
NPM3 (UniProt O75607) -0.184
ORC5 (UniProt O43913) 0.05
MLST8 (UniProt Q9BVC4) 0.116
MON1B (UniProt Q7L1V2) 0.089
NRDC isoform 2 (UniProt O43847) 0.021
NDUFA12 (UniProt Q9UI09) 0.075
MORC2 (UniProt Q9Y6X9) 0.148
NDUFB1 (UniProt O75438) -0.102
NCKAP1 isoform 2 (UniProt Q9Y2A7) 0.015
MTHFS (UniProt P49914) 0.034
NUP205 (UniProt Q92621) 0.068
MT-ATP6 (UniProt P00846) -0.078
NELFCD (UniProt Q8IXH7) 0.056
MLX (UniProt Q9UH92) 0.032
MRFAP1 (UniProt Q9Y605) -0.334
NSMCE2 (UniProt Q96MF7) 0.023
NNMT (UniProt P40261) 0.074

Compound: C1=CC2=NC=CN=C2C=C1/C=C/3\C(=O)NC(=O)S3
Experiment: as above
In short: as §1

log2 fold change, inactive:
NPC1 (UniProt O15118) 0.028
NFX1 (UniProt Q12986) -0.069
NME7 (UniProt Q9Y5B8) -0.023
NOP53 (UniProt Q9NZM5) 0.036
OAT (UniProt P04181) -0.151
NDUFS4 (UniProt O43181) 0.077
OTUD6B (UniProt Q8N6M0) 0.032
NDUFB8 (UniProt O95169) 0.087
NISCH (UniProt Q9Y2I1) 0.068
NFYB (UniProt P25208) 0.064
NA isoform 3 (UniProt Q4G0T1) -0.035
NUMB (UniProt P49757) 0.044
NFATC3 (UniProt Q12968) -0.013
NAGPA (UniProt Q9UK23) -0.018
OXSR1 (UniProt O95747) 0.004
MTHFD1 (UniProt P11586) -0.021
OTULIN (UniProt Q96BN8) 0.06
MRPS15 (UniProt P82914) 0.064
NMRAL1 (UniProt Q9HBL8) 0.141
MON2 isoform 5 (UniProt Q7Z3U7) 0.015
NPM3 (UniProt O75607) 0.04
ORC5 (UniProt O43913) 0.062
MLST8 (UniProt Q9BVC4) -0.026
MON1B (UniProt Q7L1V2) -0.01
NRDC isoform 2 (UniProt O43847) 0.024
NDUFA12 (UniProt Q9UI09) 0.001
MORC2 (UniProt Q9Y6X9) -0.097
NDUFB1 (UniProt O75438) 0.039
NCKAP1 isoform 2 (UniProt Q9Y2A7) 0.02
MTHFS (UniProt P49914) -0.024
NUP205 (UniProt Q92621) 0
MT-ATP6 (UniProt P00846) -0.391
NELFCD (UniProt Q8IXH7) 0.031
MLX (UniProt Q9UH92) -0.094
MRFAP1 (UniProt Q9Y605) 0.014
NSMCE2 (UniProt Q96MF7) -0.096
NNMT (UniProt P40261) 0
